# Assay results: the supplement of paper PMC10037445
# In all, about 2,900 compounds were measured (“NF-kB SEAP reporter activity, fold change vs agonist alone”: median about 0.99, highest 2% from about 2.6 on). What follows is part of a selection rich in the highest values, with near analogues and random picks from the rest.
# Assays:
# RAW-Dual [1] = assay: NF-kB SEAP reporter activity, fold change vs agonist alone; higher = enhanced NF-kB activity; conditions: library stock concentration (final ~1000-fold dilution): 10 mM
# In short: (§1)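 Cytotoxic wells were those whose IncuCyte confluency was below 70% of agonist controls in both mask sets. The cells were RAW-Dual macrophages at 50,000 cells/well in DMEM on 384-well plates, dosed with 50 nL of library stock by pin tool, stimulated with a PRR agonist 1 h later, and kept at 37 °C, 5% CO2 for 20 hours. IRF and NF-κB reporter activity, as fold change over agonist-alone wells, came from supernatant read by QuantiLuc luminescence and QuantiBlue absorbance, respectively.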
# RAW-Dual [2] = assay: NF-kB SEAP reporter activity, fold change vs agonist alone; cytotoxicity flag (confluency mask): not cytotoxic; higher = enhanced NF-kB activity
# In short: as §1
# [3] = cytotoxicity flag (confluency mask): cytotoxic (confluency <70% of control), agonist: Imiquimod (TLR7) […]
# [4] = cytotoxicity flag (confluency mask): cytotoxic (confluency <70% of control), agonist: MPLA (TLR4) […]
# [5] = agonist: ODN 1826 (TLR9) 0.5 ug/mL
# [6] = agonist: Pam2CSK4 (TLR2/6) 0.1 ug/mL
# [7] = agonist: Pam3CSK4 (TLR2/1) 0.1 ug/mL
# [8] = cytotoxicity flag (confluency mask): not cytotoxic, agonist: Imiquimod (TLR7) […]
# [9] = cytotoxicity flag (confluency mask): not cytotoxic, agonist: MPLA (TLR4) […]
smiles,measurement,setting,value
CN(C)CCCn1cc(C2=C(c3c[nH]c4ccccc34)C(=O)NC2=O)c2ccccc21,NF-kB SEAP reporter activity,RAW-Dual [1]; [3],1.13
same,NF-kB SEAP reporter activity,RAW-Dual [1]; [4],1.59
COc1ccc2c(c1)c(C1=C(c3c[nH]c4ccccc34)C(=O)NC1=O)cn2CCCN(C)C,NF-kB SEAP reporter activity,RAW-Dual [1]; [3],2.44
same,NF-kB SEAP reporter activity,RAW-Dual [1]; [4],1.71
Cc1ncc(NC(=O)c2cccc(C(F)(F)F)c2)cc1-c1cnc(OC2CCOCC2)c(N2CCOCC2)c1 (library stock concentration (final ~1000-fold dilution): 10 mM),NF-kB SEAP reporter activity,RAW-Dual [2]; agonist: LPS (TLR4) 0.1 ug/mL,1.31
same,NF-kB SEAP reporter activity,RAW-Dual [2]; [5],0.938
same,NF-kB SEAP reporter activity,RAW-Dual [2]; [6],0.495
same,NF-kB SEAP reporter activity,RAW-Dual [2]; [7],0.711
Cc1ncc(NC(=O)c2cccc(C(F)(F)F)c2)cc1-c1cnc(OC2CCOCC2)c(N2CCOCC2)c1,NF-kB SEAP reporter activity,RAW-Dual [1]; [8],0.898
same,NF-kB SEAP reporter activity,RAW-Dual [1]; [9],1.04
Cc1cc(C)c2c(c1)C(N(Cc1cc(C(F)(F)F)cc(C(F)(F)F)c1)c1nnn(C)n1)CCCN2CC1CCC(C(=O)O)CC1 (stereo unspecified),NF-kB SEAP reporter activity,RAW-Dual [1]; [8],0.911
same,NF-kB SEAP reporter activity,RAW-Dual [1]; [9],1.14
Cc1cc(C)c2c(c1)C(N(Cc1cc(C(F)(F)F)cc(C(F)(F)F)c1)c1nnn(C)n1)CCCN2CC1CCC(C(=O)O)CC1 (stereo unspecified) (library stock concentration (final ~1000-fold dilution): 10 mM),NF-kB SEAP reporter activity,RAW-Dual [2]; agonist: LPS (TLR4) 0.1 ug/mL,0.632
same,NF-kB SEAP reporter activity,RAW-Dual [2]; [5],0.635
same,NF-kB SEAP reporter activity,RAW-Dual [2]; [6],0.484
same,NF-kB SEAP reporter activity,RAW-Dual [2]; [7],0.444
CC(C)CC(NC(=O)C(NC(=O)c1cccc(-c2ccccc2)n1)C(C)O)B(O)O (stereo unspecified) (library stock concentration (final ~1000-fold dilution): 10 mM),NF-kB SEAP reporter activity,RAW-Dual [2]; agonist: LPS (TLR4) 0.1 ug/mL,0.629
same,NF-kB SEAP reporter activity,RAW-Dual [2]; [5],1.53
same,NF-kB SEAP reporter activity,RAW-Dual [2]; [6],0.976
same,NF-kB SEAP reporter activity,RAW-Dual [2]; [7],0.594
CC(C)CC(NC(=O)C(NC(=O)c1cccc(-c2ccccc2)n1)C(C)O)B(O)O (stereo unspecified),NF-kB SEAP reporter activity,RAW-Dual [1]; [8],2.29
same,NF-kB SEAP reporter activity,RAW-Dual [1]; [9],0.997
CCOC(=O)/C=C/c1ccc(O)c(OC)c1,NF-kB SEAP reporter activity,RAW-Dual [1]; [8],1.08
same,NF-kB SEAP reporter activity,RAW-Dual [1]; [9],1.2
CCOC(=O)/C=C/c1ccc(O)c(OC)c1 (library stock concentration (final ~1000-fold dilution): 10 mM),NF-kB SEAP reporter activity,RAW-Dual [2]; agonist: LPS (TLR4) 0.1 ug/mL,0.998
same,NF-kB SEAP reporter activity,RAW-Dual [2]; [5],1.03
same,NF-kB SEAP reporter activity,RAW-Dual [2]; [6],0.959
same,NF-kB SEAP reporter activity,RAW-Dual [2]; [7],1.07
COc1cc2nccc(Oc3ccc(NC(=O)Nc4ccc(F)cc4F)c(F)c3)c2cc1OC,NF-kB SEAP reporter activity,RAW-Dual [1]; [3],0.799
same,NF-kB SEAP reporter activity,RAW-Dual [1]; [4],0.975
COc1ncc(-c2ccc3nccc(-c4ccnnc4)c3c2)cc1NS(=O)(=O)c1ccc(F)cc1F (library stock concentration (final ~1000-fold dilution): 10 mM),NF-kB SEAP reporter activity,RAW-Dual [2]; agonist: LPS (TLR4) 0.1 ug/mL,6.18
same,NF-kB SEAP reporter activity,RAW-Dual [2]; [5],0.959
same,NF-kB SEAP reporter activity,RAW-Dual [2]; [6],2.26
same,NF-kB SEAP reporter activity,RAW-Dual [2]; [7],0.801
COc1ncc(-c2ccc3nccc(-c4ccnnc4)c3c2)cc1NS(=O)(=O)c1ccc(F)cc1F,NF-kB SEAP reporter activity,RAW-Dual [1]; [8],0.912
same,NF-kB SEAP reporter activity,RAW-Dual [1]; [9],0.957
